Twelve compounds from PubChem BioAssay (NCATS) can be followed below.

The nature of test [1]: qHTS for Inhibitors of Plasmodium falciparum (DD2) proliferation (AID 504314).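 Also: parasite DNA measured by SYBR Green fluorescence after red cell lysis; plate controls were DMSO vehicle for no effect and artemisinin wells for full effect.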 Particulars: P. falciparum Dd2 in erythrocytes, SYBR Green growth, 72 h; series mostly up to 6.11 µM. The procedure, abridged: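 Fluorescence read-out (ex 485/em 535 nm) of SYBR Green-stained parasite DNA quantifies intraerythrocytic growth. Cultures at 0.3% parasitemia and 2.5% hematocrit were treated for 72 h; data normalized to DMSO and 0.29 uM artemisinin wells.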

Test [2] is described as follows: qHTS for Inhibitors of Plasmodium falciparum (GB4) proliferation (AID 504315).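 Also: 0% = DMSO vehicle and -100% = 0.29 µM artemisinin control; nearly all actives have a fitted effect of over 50% in size.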 The settings on record: P. falciparum GB4 in erythrocytes, SYBR Green DNA, 72 h; series mostly up to 6.7 µM. A digest of the protocol: (§1)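 Erythrocytes infected with P. falciparum line (0.3% parasitemia, 2.5% hematocrit final) incubated with compounds 72 h at 37 °C, 5% CO2; SYBR Green lysis buffer added, fluorescence read next day. Normalized to 0.29 uM artemisinin and DMSO.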

The nature of test [3]: qHTS for Inhibitors of Plasmodium falciparum (HB3) proliferation (AID 504318). Also: nearly all actives have a fitted effect of over 60% in size. Also: potency is read from the fitted curve at half-maximal effect.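 As to activity change, negative = inhibition: 0% = DMSO vehicle and -100% = artemisinin control.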 Particulars: P. falciparum HB3 in erythrocytes, SYBR Green DNA, 72 h; series mostly up to 7.21 µM. A digest of the protocol:
as §1

Test [4] is described as follows: qHTS for Inhibitors of Plasmodium falciparum (CP250) proliferation (AID 504320).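 Also: plate controls were DMSO vehicle for no effect and 0.29 µM artemisinin control for full effect.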 The settings on record: P. falciparum CP250 in erythrocytes, SYBR Green DNA, 72 h; series mostly up to 6.7 µM. A digest of the protocol:
as §1

Test [5] concerns the target Atrial natriuretic peptide receptor 1 (Homo sapiens) (UniProt P16066). Briefly: Natriuretic polypeptide receptor (hNpr1) antagonism - Pilot CMLD screen (AID 1347052; calls by dose curve;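 also: HEK293 cells with hNpr1 stimulated by hNppA peptide at 0.1 nM; cGMP level read as GloSensor luciferase luminescence after agonist stimulation; % is scaled to controls: 0 for no effect and ±100 for the full control effect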). The settings on record: HEK293 hNpr1 GloSensor cGMP luminescence, ANP-stimulated; series mostly up to 9.22 µM.
Test [6] deals with Cytochrome P450 2C9 (Homo sapiens) (UniProt P11712). Briefly: qHTS Assay for Inhibitors and Substrates of Cytochrome P450 2C9 (AID 883). Also: % is scaled to controls: 0 for no effect and ±100 for the full control effect; nearly all actives have a fitted effect of over 60% in size. The settings on record: recombinant CYP2C9, luciferin-H luminescence, 60 min; series mostly up to 57.1 µM. The procedure, abridged:
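Luminescent read-out of deoxyluciferin hydroxylation, normalized to 57uM sulphaphenazole (AC100). Reaction: 10nM enzyme, 100uM Luciferin-H (equal to KM), 25mM KPO4, 10 min compound preincubation, then 60 min with NADPH regeneration, both at 37C.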

Test [7] addresses Cytochrome P450 3A4 (Homo sapiens) (UniProt P08684). Description: qHTS Assay for Inhibitors and Substrates of Cytochrome P450 3A4 (AID 884). Also: % is scaled to controls: 0 for no effect and ±100 for the full control effect; nearly all actives have a fitted effect of over 50% in size. The settings on record: recombinant CYP3A4, Luciferin-PPXE luminescence; series mostly up to 57.1 µM. The procedure, abridged:
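20 nM human CYP3A4 with 25 uM Luciferin-PPXE (at KM) in 200 mM KPO4, preincubated 10 min with compound; NADPH regeneration started a 60 min RT reaction. Luciferin detected by luminescence, normalized to 57 uM ketoconazole as full inhibition.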

Test [8] deals with Cytochrome P450 2D6 (Homo sapiens) (UniProt P10635). Briefly: qHTS Assay for Inhibitors and Substrates of Cytochrome P450 2D6 (AID 891).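 Also: luciferin methyl ether substrate demethylated by CYP2D6 with NADPH regeneration; % is scaled to controls: 0 for no effect and ±100 for the full control effect; nearly all actives have a fitted effect of over 60% in size.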 The settings on record: recombinant CYP2D6, luciferin-ME EGE luminescence; series mostly up to 57.1 µM. The procedure, abridged:
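Human CYP2D6 (5 nM) with 30 uM Luciferin-ME EGE (at Km) in 100 mM KPO4, compound preincubated 10 min, then NADPH regeneration system for 60 min at room temperature. Luciferin read by luminescence; normalized to 1.43 uM quinidine.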

The target of test [9] is Cytochrome P450 2C19 (Homo sapiens) (UniProt P33261). Briefly: qHTS Assay for Inhibitors and Substrates of Cytochrome P450 2C19 (AID 899). Also: % is scaled to controls: 0 for no effect and ±100 for the full control effect; nearly all actives have a fitted effect of over 60% in size. The settings on record: recombinant CYP2C19, luciferin-H EGE luminescence; series mostly up to 57.1 µM. A digest of the protocol:
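Luminescence readout of luciferin formed from 10uM Luciferin-H EGE (KM level) by 5 nM CYP2C19 in 50mM KPO4. 60 min NADPH-driven reaction at 37C after 10 min compound preincubation; data scaled to 57uM ketoconazole inhibition.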

Inconclusive results are not listed. Some compounds were tested as several samples or in several runs, with calls that do not always agree. Activity calls are given as the source filed them. Unless noted, calls follow the shape of the dose curve; as a rule, active = well fitted curve in the direction sought with a large enough effect; inconclusive = small, poorly fitted or top-dose-only effect, or another doubt; inactive = no such curve, though single readings can be large; an effect the other way counts as inactive or inconclusive.

Sequence of Atrial natriuretic peptide receptor 1 (Homo sapiens) (P16066 whole entry, looked up): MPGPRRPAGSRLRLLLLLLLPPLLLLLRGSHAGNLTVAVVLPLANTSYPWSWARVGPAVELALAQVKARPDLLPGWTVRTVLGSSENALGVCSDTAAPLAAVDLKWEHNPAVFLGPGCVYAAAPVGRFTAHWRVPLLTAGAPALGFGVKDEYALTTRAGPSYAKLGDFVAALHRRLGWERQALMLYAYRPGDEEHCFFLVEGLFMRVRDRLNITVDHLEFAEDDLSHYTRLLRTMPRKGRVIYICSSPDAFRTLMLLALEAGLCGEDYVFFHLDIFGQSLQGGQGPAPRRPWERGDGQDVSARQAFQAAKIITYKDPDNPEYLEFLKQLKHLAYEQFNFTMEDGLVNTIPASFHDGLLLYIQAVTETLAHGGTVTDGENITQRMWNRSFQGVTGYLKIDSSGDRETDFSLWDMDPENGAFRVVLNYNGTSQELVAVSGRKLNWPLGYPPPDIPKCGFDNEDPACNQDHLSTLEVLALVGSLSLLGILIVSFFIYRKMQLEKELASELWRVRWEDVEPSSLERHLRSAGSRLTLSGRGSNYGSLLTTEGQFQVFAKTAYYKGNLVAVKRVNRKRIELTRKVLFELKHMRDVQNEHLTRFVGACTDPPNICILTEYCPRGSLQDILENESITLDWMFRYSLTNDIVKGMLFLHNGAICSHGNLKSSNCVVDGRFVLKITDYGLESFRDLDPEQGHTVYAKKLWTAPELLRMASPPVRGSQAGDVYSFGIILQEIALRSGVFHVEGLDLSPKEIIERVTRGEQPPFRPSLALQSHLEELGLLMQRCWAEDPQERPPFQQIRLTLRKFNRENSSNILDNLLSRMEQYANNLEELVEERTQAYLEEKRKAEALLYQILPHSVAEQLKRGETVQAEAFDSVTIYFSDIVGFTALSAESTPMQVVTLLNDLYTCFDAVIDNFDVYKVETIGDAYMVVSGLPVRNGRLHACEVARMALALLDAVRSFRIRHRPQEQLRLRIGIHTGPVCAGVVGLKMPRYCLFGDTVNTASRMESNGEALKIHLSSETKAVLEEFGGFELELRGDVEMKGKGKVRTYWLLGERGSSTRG
Sequence of Cytochrome P450 2C9 (Homo sapiens) (P11712 whole entry, looked up): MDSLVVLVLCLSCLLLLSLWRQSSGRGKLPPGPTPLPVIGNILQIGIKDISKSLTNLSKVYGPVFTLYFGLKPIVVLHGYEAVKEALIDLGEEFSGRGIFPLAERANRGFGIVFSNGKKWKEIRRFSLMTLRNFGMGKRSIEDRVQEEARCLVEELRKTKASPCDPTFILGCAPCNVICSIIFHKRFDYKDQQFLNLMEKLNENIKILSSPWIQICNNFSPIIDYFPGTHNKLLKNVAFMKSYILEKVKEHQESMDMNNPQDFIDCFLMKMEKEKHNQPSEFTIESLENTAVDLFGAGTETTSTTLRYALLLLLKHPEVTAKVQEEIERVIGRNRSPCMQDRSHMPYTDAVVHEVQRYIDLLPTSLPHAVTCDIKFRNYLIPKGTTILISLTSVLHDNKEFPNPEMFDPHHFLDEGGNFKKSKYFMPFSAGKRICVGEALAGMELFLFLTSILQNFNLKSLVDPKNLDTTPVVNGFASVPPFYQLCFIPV
Sequence of Cytochrome P450 2C19 (Homo sapiens) (P33261 whole entry, looked up): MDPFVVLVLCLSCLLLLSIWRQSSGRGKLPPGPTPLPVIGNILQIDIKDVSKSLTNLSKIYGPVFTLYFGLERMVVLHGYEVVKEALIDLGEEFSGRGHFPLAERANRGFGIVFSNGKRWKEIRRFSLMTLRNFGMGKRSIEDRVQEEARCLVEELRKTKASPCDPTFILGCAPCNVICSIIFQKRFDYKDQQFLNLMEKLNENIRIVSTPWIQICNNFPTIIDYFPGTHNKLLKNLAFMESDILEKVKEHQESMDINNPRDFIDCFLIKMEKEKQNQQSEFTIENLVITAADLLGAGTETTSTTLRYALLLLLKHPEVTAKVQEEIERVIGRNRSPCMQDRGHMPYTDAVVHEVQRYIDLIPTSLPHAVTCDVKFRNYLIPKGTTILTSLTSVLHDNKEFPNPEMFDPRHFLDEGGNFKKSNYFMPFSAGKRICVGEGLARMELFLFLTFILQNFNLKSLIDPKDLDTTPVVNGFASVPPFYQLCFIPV
Sequence of Cytochrome P450 2D6 (Homo sapiens) (P10635 whole entry, looked up): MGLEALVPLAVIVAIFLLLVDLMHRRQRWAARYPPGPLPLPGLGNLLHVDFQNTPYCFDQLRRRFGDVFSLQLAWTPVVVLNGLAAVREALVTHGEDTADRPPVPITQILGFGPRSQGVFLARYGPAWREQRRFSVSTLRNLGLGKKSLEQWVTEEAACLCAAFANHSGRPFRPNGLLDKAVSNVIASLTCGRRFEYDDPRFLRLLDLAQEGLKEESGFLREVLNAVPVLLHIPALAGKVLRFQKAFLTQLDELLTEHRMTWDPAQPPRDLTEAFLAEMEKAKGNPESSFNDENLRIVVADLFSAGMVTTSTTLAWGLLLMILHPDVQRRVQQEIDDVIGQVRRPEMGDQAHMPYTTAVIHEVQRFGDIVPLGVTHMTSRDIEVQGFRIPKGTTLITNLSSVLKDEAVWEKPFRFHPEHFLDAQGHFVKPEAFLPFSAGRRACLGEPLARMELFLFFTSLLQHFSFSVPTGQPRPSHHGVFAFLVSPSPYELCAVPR
Sequence of Cytochrome P450 3A4 (Homo sapiens) (P08684 whole entry, looked up): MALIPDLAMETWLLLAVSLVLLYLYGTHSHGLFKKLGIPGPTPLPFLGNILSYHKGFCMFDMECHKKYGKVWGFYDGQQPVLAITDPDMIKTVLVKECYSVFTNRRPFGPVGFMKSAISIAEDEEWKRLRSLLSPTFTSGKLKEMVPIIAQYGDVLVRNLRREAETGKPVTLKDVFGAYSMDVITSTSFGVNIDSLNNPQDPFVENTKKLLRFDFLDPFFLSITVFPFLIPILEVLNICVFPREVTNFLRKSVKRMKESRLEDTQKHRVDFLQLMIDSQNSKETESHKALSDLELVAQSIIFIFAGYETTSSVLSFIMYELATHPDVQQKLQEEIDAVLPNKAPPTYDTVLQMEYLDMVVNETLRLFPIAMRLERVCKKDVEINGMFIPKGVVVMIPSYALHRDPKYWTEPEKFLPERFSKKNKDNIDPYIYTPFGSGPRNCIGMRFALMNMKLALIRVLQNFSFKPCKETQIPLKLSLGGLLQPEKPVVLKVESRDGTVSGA

Regarding `CC(C)[C@@H](OCc1ccccc1)[C@H](C)C=NOC[C@@H](C)[C@H](OCc1ccccc1)C(C)C`, the Potency entry in test [1], in [2], in [3], in [4] and in [5] was “inactive” in each case.
Take `COC(=O)[C@H](COC(C)(C)C)NC(=O)O[C@@H]1C(=O)c2cc(OC)ccc2O[C@H]1c1cccc(OC)c1`: the Potency entry in [1], in test [2], in test [3], in test [4] and in test [5] was “inactive” each time.
On to `CCCCC[C@]12Cc3cc(OC)c(OC)cc3[C@H](O1)c1c(cc(C)n(-c3ccccc3)c1=O)O2`, for which the Potency entry in test [1], in [2], in [4] and in test [5] was “inactive” in each case. In [3], the Potency was 2.94 µM (active) and inactive.
For the compound `COc1ccc(-c2nc3c(c4c2C[C@H](c2ccccc2)OC4)CN(C(=O)C2CC2)CC3)c(C)c1`, the Potency entry in [1], in test [2], in [3], in test [4] and in test [5] was “inactive” in each case.
Take `COC(=O)C1=C(C(=O)OC)[C@@H]2N(C)c3ccccc3[C@@]23C[C@@H](C(=O)OC)N(C(=O)c2cccs2)C3=N1`: the Potency entry in [1], in test [2], in test [3], in test [4] and in test [5] was “inactive” in each case.
With `CCOC(=O)CN1C(=O)[C@@]2(CC(C)=C[C@@H](COCc3ccccc3)O2)c2ccccc21`, the Potency result in [1], in test [2], in [3], in test [4] and in test [5] was “inactive” each time.
Regarding `COc1ccc2c(c1)O[C@@H](c1cccc(C(F)(F)F)c1)[C@H](OC(=O)Nc1ccc(OC(F)F)cc1)C2=O`, the Potency entry in test [1], in [2], in test [3], in [4] and in test [5] was “inactive” each time.
Take `COC(=O)N1C2=C(c3ccccc3[C@@H]1CC(=O)O)[C@@H]1O[C@@H](C2)c2ccccc21`: the Potency entry in test [1], in [2], in test [3], in test [4] and in test [5] was “inactive” in each case.
Turning to `O=C(NC(CC1=CCCCC1)c1ccccc1)C(F)(F)F` (centres undefined), the Potency entry in [1], in [2], in test [3], in [4] and in test [5] was “inactive” each time.
Regarding `C[C@H]1Cc2c(COc3ccccc3)nc3c(c2CO1)CN(C(=O)c1cccnc1)CC3`, in test [1], the activity, negative = inhibition was 0.654% [at 1.12 µM] (inactive). Moreover, the Potency entry in test [2], in [3], in test [4] and in test [5] was “inactive” in each case.
In the case of `CC1=C(C)CC(c2ccccc2)C(C(=O)c2ccccc2O)C1` (centres undefined), the activity change, negative = inhibition in [6] is -27.8% [at 11.4 µM] (inactive); in test [7], -21.6% [at 11.4 µM] (inactive); in test [8], 6.86% [at 11.4 µM] (inactive). The activity, negative = inhibition in test [9] is -23.3% [at 11.4 µM] (inactive). Besides, the Potency result in test [1], in [2], in test [3], in test [4] and in test [5] was “inactive” each time.
`CCN1C(=NCc2ccco2)N[C@@H](c2ccccc2)[C@H](C(=O)OC)[C@H]1C`: the Potency entry in test [1], in [2], in test [3], in test [4] and in test [5] was “inactive” each time.
